{
  "source": "PubChem BioAssay",
  "note": "Activity calls are given as the source filed them.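 How the source made its calls: active means inhibition at or above 50% relative to wild type and mutant plate controls; inactive means inhibition below 50%.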",
  "data": [
    {"assay": "inhibitors of Chlamydomonas gravitaxis, primary screen, whole organism, Chlamydomonas reinhardtii, WT vs cilia-less mutant, absorbance, 96-well (AID 463189);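 further: 0% = wild type cc124 cells in DMSO and 100% = ciliumless bld1 mutant cells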", "conditions": "OD600 absorbance, 2 days, at 10 µM, hits give high values", "values": [
      {"compound": "CCCCCCCCCCC/C=C\\C(C)(C)/C=C\\CCCC(=O)O", "inhibition": "-1.7% (inactive)"},
      {"compound": "CN1CCc2ccccc2Cc2[nH]c3ccccc3c2CC1", "inhibition": "10.8% (inactive)"},
      {"compound": "C=Cc1c(C)c2cc3[nH]c(cc4nc(cc5nc(cc1[nH]2)C(C)=C5CCC(=O)O)C(CCC(=O)O)=C4C)c(C)c3C=C", "inhibition": "9.54% (inactive)"},
      {"compound": "COc1cc2c(cc1C(F)(F)F)N(C(=O)Nc1cc(F)cc(-c3cccnc3)c1)CC2", "inhibition": "0.852% (inactive)"},
      {"compound": "COC(=O)[C@H]1[C@H]2C[C@H]3c4[nH]c5ccccc5c4CCN3C[C@H]2CC[C@@H]1O", "inhibition": "6.15% (inactive)"},
      {"compound": "CN[C@H](CC(C)C)C(=O)N[C@H]1C(=O)N[C@@H](CC(N)=O)C(=O)N[C@H]2C(=O)N[C@H]3C(=O)N[C@H](C(=O)N[C@H](C(=O)O)c4cc(O)cc(O)c4-c4cc3ccc4O)[C@H](O)c3ccc(c(Cl)c3)Oc3cc2cc(c3O[C@@H]2O[C@H](CO)[C@@H](O)[C@H](O)[C@H]2O[C@H]2C[C@](C)(N)[C@H](O)[C@H](C)O2)Oc2ccc(cc2Cl)[C@H]1O", "inhibition": "15.1% (inactive)"},
      {"compound": "Nc1ncnc2c1nc(Br)n2C1OC2COP(=O)(O)O[C@@H]2C1O", "note": "(stereo not given in full)", "inhibition": "7.89% (inactive)"},
      {"compound": "NOCC(=O)O", "inhibition": "-13.3% (inactive)"},
      {"compound": "Cc1ccc2c(c1)C(N1CCN(C)CC1)=Nc1cccnc1N2", "inhibition": "7.3% (inactive)"},
      {"compound": "NC(Cc1ccc(Cl)cc1)C(=O)O", "note": "(stereo not given)", "inhibition": "-1.92% (inactive)"},
      {"compound": "NC(=O)CNCCC(c1ccccc1)c1ccccc1", "inhibition": "-2.16% (inactive)"},
      {"compound": "CC(=O)[C@]1(O)Cc2c(O)c3c(c(O)c2[C@@H](O[C@H]2C[C@H](N)[C@H](O)[C@H](C)O2)C1)C(=O)c1ccccc1C3=O", "inhibition": "-16.2% (inactive)"},
      {"compound": "N=C1Sc2ccccc2C2=NCCCN12", "inhibition": "9.36% (inactive)"},
      {"compound": "CCC(=O)N1CCN(C(=O)c2ccccc2)CC1", "inhibition": "0.644% (inactive)"},
      {"compound": "CCCCCCC/C=C\\CCCCCCCCC(=O)O", "inhibition": "9.07% (inactive)"},
      {"compound": "OCC1NCC(O)C(O)C1O", "note": "(stereo not given)", "inhibition": "-0.461% (inactive)"},
      {"compound": "CCCCCC(O)c1cccc(OCc2ccc3ccccc3n2)c1", "note": "(stereo not given)", "inhibition": "3.99% (inactive)"},
      {"compound": "N#C/C(=C\\c1ccc(O)c(O)c1)C(=O)NCCc1ccccc1", "inhibition": "-1.25% (inactive)"},
      {"compound": "CCCC[C@@]1(C2CCCC2)Cc2cc(OCC(=O)O)c(Cl)c(Cl)c2C1=O", "inhibition": "4.57% (inactive)"},
      {"compound": "O=C(CCc1ccc(O)cc1)c1c(O)cc(O)cc1O", "inhibition": "-0.519% (inactive)"},
      {"compound": "O=C(OCCN1CCOCC1)C1(c2ccccc2)CCCCC1", "inhibition": "2.35% (inactive)"},
      {"compound": "CO/N=C(\\C(=O)N[C@@H]1C(=O)N2C(C(=O)O)=C(COC(C)=O)CS[C@H]12)c1csc(N)n1", "note": "(stereo in doubt)", "inhibition": "6.36% (inactive)"},
      {"compound": "C[n+]1cc2c3c(ccc2c2ccc4cc5c(cc4c21)OCO5)OCO3", "inhibition": "145% (active)"},
      {"compound": "CN(C(=O)CCCOc1ccc2[nH]c(=O)ccc2c1)C1CCCCC1", "inhibition": "3.15% (inactive)"},
      {"compound": "NCCCS(=O)(=O)O", "inhibition": "-4.87% (inactive)"},
      {"compound": "NC[C@@H]1O[C@H](C23CC4CC(CC(C4)C2)C3)Cc2c1ccc(O)c2O", "inhibition": "0.204% (inactive)"},
      {"compound": "O=C(O)C1CCNCC1", "inhibition": "4.95% (inactive)"},
      {"compound": "O=S(=O)(NCCNC/C=C/c1ccc(Br)cc1)c1cccc2cnccc12", "inhibition": "19.5% (inactive)"},
      {"compound": "CCCCNc1ccc(C(=O)OCCN(C)C)cc1", "inhibition": "8.43% (inactive)"},
      {"compound": "O=C(O)C1=CCNCC1", "inhibition": "0.676% (inactive)"},
      {"compound": "NS(=O)(=O)c1cccc2c1c([N+](=O)[O-])cc1nc(O)c(O)nc12", "inhibition": "0.793% (inactive)"},
      {"compound": "S=C(S)N1CCCC1", "inhibition": "21.2% (inactive)"},
      {"compound": "CCN(c1nc(N)c(C(=O)N=C(N)N)nc1Cl)C(C)C", "inhibition": "7.11% (inactive)"},
      {"compound": "COC(=O)c1c(-c2cc(OC)c(OC)c(OC)c2)c2ccnc(OCc3ncccn3)c2c(=O)n1Cc1ccnc(C)c1", "inhibition": "-6.21% (inactive)"},
      {"compound": "Nc1ccc(CCNc2ncnc3c2ncn3C2OC(CO)C(O)C2O)cc1", "note": "(stereo not given)", "inhibition": "3.12% (inactive)"},
      {"compound": "COc1ccc2[nH]c(I)c(CCNC(C)=O)c2c1", "inhibition": "-0.69% (inactive)"},
      {"compound": "Cn1c(=O)[nH]c2ncn(C)c2c1=O", "inhibition": "-7.51% (inactive)"},
      {"compound": "O=C(O)Cc1c[nH]c2ccc(O)cc12", "inhibition": "-4.32% (inactive)"},
      {"compound": "COC(=O)C(N)Cc1ccc(Cl)cc1", "note": "(stereo not given)", "inhibition": "-0.698% (inactive)"},
      {"compound": "COc1cccc(C(=O)NCCN2CCN(c3ccc(Cl)cc3)CC2)c1", "inhibition": "0.497% (inactive)"}
    ]}
  ]
}
